The results in this text go back to a collection of fitness landscapes (doi:10.1016/j.celrep.2020.107928).

In all, about 81,000 sequences were measured (“one-hybrid fitness for binding NBS DNA”: median about -0.1, highest 2% from about 0.36 on). For the sample, the highest values were picked, then their nearest neighbours and some sequences at random.

First the molecules themselves.
B1: Caulobacter ParB omega fusion; a variant is named by its letters at X, in order, B8GW30 (parent)
chain: MESVVVGEPGMSEGRRGLGRGLSALLGEVDAAPAQAPGEQLGGSREAPIEILQRNPDQPRRTFREEDLEDLSNSIREKGVLQPILVRPSPDTAGEYQIVAGERAWRAAQRAGLKTVPIMVRELDDLAVLEIGIIENVQRADLNVLEEALSYKVLMEKFERTQENIAQTIGKSXSHVANXMRLLXLPDEVQSYLVSGELTAXHARAIAAAADPVALAKQIIEGGLSVRETEALARKAPNLSAGKSKGGRPPRVKDTDTQALESDLSSVLGLDVSIDHRGSTGTLTITYATLEQLDDLCNRLTRGI

In the assay the parent is B1. Kind of assay: one-hybrid fitness for binding NBS DNA (the Noc-binding site; scaled: cognate 1, non-cognate 0); higher = stronger binding. The note with it: with NBS DNA site. In a few lines:
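Caulobacter ParB libraries with four specificity codons randomised were screened by bacterial one-hybrid selection in the E. coli USO strain, using a HIS3 reporter whose site lies 19 bp from the promoter. Selection ran for 48 hours at 37°C on M9 lacking histidine, with 0.1 mM IPTG and 5 mM 3-AT. Plasmids were Illumina-sequenced before and after selection, three replicate libraries were pooled, and variants with under 10 reads were dropped. Fitness is the log change in each variant's read ratio to wild type, rescaled against the cognate and non-cognate sites.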
On to SSEH, for which the “one-hybrid fitness for binding NBS DNA” value was ≤ 0.2. Take RTQH: the “one-hybrid fitness for binding NBS DNA” value was ≤ 0.2. With RSQN, the “one-hybrid fitness for binding NBS DNA” value was ≤ 0.2. Regarding RHQS, the “one-hybrid fitness for binding NBS DNA” value amounted to 0.455. In the case of RKQD, the “one-hybrid fitness for binding NBS DNA” value is ≤ 0.2. Take RSQS: the “one-hybrid fitness for binding NBS DNA” value was found to be 0.433. Consider RSQD, for which the “one-hybrid fitness for binding NBS DNA” value was ≤ 0.2. Consider RHQH, for which the “one-hybrid fitness for binding NBS DNA” value is ≤ 0.2. Consider RTQD, for which the “one-hybrid fitness for binding NBS DNA” value is ≤ 0.2. Consider RHQN, for which the “one-hybrid fitness for binding NBS DNA” value was ≤ 0.2. To RKQS belongs 0.543. For RKQN, the “one-hybrid fitness for binding NBS DNA” value was ≤ 0.2. Take RTQS: the “one-hybrid fitness for binding NBS DNA” value came out at 0.459.

On to YQLE, for which the “one-hybrid fitness for binding NBS DNA” value was ≤ 0.2. In the case of WLLP, the “one-hybrid fitness for binding NBS DNA” value was ≤ 0.2. As to PIRG, the “one-hybrid fitness for binding NBS DNA” value was ≤ 0.2.

As to RLRW, the “one-hybrid fitness for binding NBS DNA” value is ≤ 0.2. For the variant TAYQ, the “one-hybrid fitness for binding NBS DNA” value is ≤ 0.2. The figure for ARIK is ≤ 0.2.

Consider ACVN, for which the “one-hybrid fitness for binding NBS DNA” value was ≤ 0.2. To VRHN belongs ≤ 0.2; to IRAF, ≤ 0.2; to KMGK, ≤ 0.2. Take VQSE: the “one-hybrid fitness for binding NBS DNA” value is ≤ 0.2.

On to DNKI, for which the “one-hybrid fitness for binding NBS DNA” value is ≤ 0.2.

Regarding DLTY, the “one-hybrid fitness for binding NBS DNA” value was ≤ 0.2. On to WNVE, for which the “one-hybrid fitness for binding NBS DNA” value was ≤ 0.2. RMQS: the “one-hybrid fitness for binding NBS DNA” value was found to be 0.409. Regarding RAQD, the “one-hybrid fitness for binding NBS DNA” value is ≤ 0.2. With RMQN, the “one-hybrid fitness for binding NBS DNA” value was ≤ 0.2. For RLQP, the “one-hybrid fitness for binding NBS DNA” value is ≤ 0.2. Take RAQS: the “one-hybrid fitness for binding NBS DNA” value came out at 0.416. With RMQH, the “one-hybrid fitness for binding NBS DNA” value is ≤ 0.2. The figure for RLQH is ≤ 0.2. RAQN: the “one-hybrid fitness for binding NBS DNA” value is ≤ 0.2. For the variant RLQS, the “one-hybrid fitness for binding NBS DNA” value stood at 0.382.

Turning to RPQS, the “one-hybrid fitness for binding NBS DNA” value is ≤ 0.2. To RCQS belongs 0.474. The figure for RDQS is ≤ 0.2; for PCVC it is ≤ 0.2; for NLCG it is ≤ 0.2. TPCN: the “one-hybrid fitness for binding NBS DNA” value is ≤ 0.2.

Take RCCC: the “one-hybrid fitness for binding NBS DNA” value is ≤ 0.2.

Take VASN: the “one-hybrid fitness for binding NBS DNA” value is ≤ 0.2.

As for HSTM, the “one-hybrid fitness for binding NBS DNA” value was ≤ 0.2. The figure for SDNA is ≤ 0.2; for FLCR it is ≤ 0.2; for WDPR it is ≤ 0.2. On to GLGG, for which the “one-hybrid fitness for binding NBS DNA” value was ≤ 0.2. In the case of RSGR, the “one-hybrid fitness for binding NBS DNA” value stood at 0.459.

On to RPGR, for which the “one-hybrid fitness for binding NBS DNA” value is ≤ 0.2. To RSGP belongs ≤ 0.2; to RFGR, 0.23; to RCGR, 0.523. With RSGH, the “one-hybrid fitness for binding NBS DNA” value was ≤ 0.2. In the case of HRAM, the “one-hybrid fitness for binding NBS DNA” value was ≤ 0.2. For the variant FIVS, the “one-hybrid fitness for binding NBS DNA” value is ≤ 0.2. Turning to DFTV, the “one-hybrid fitness for binding NBS DNA” value is ≤ 0.2. The figure for TRKT is 0.578; for TRNT it is 0.459; for TRDT it is ≤ 0.2. TCRT: the “one-hybrid fitness for binding NBS DNA” value was ≤ 0.2.

TRVT: the “one-hybrid fitness for binding NBS DNA” value is ≤ 0.2. For TRRS, the “one-hybrid fitness for binding NBS DNA” value turned out to be 0.38. TRRT: the “one-hybrid fitness for binding NBS DNA” value was found to be 0.526. On to TRYT, for which the “one-hybrid fitness for binding NBS DNA” value was 0.334.

For the variant TCKT, the “one-hybrid fitness for binding NBS DNA” value was ≤ 0.2. Take TRRN: the “one-hybrid fitness for binding NBS DNA” value is ≤ 0.2. On to TRYS, for which the “one-hybrid fitness for binding NBS DNA” value was ≤ 0.2.

For the variant TCNT, the “one-hybrid fitness for binding NBS DNA” value is ≤ 0.2.

Regarding PANE, the “one-hybrid fitness for binding NBS DNA” value is ≤ 0.2.

As for KSQQ, the “one-hybrid fitness for binding NBS DNA” value is ≤ 0.2. With NCPT, the “one-hybrid fitness for binding NBS DNA” value is ≤ 0.2. For the variant FMKS, the “one-hybrid fitness for binding NBS DNA” value is ≤ 0.2. Take QNLL: the “one-hybrid fitness for binding NBS DNA” value was ≤ 0.2. For SKPR, the “one-hybrid fitness for binding NBS DNA” value is ≤ 0.2. As to CSPY, the “one-hybrid fitness for binding NBS DNA” value is ≤ 0.2.

QVAP: the “one-hybrid fitness for binding NBS DNA” value was ≤ 0.2. QRFR: the “one-hybrid fitness for binding NBS DNA” value is 0.865.

With DRAR, the “one-hybrid fitness for binding NBS DNA” value was ≤ 0.2. With NRAR, the “one-hybrid fitness for binding NBS DNA” value was ≤ 0.2. The figure for QRAR is 1.01; for QRFF it is ≤ 0.2; for IFSI it is ≤ 0.2.
